High-throughput results as filed in PubChem BioAssay.
TDP1 cell noCPT: qHTS for Inhibitors of human tyrosyl-DNA phosphodiesterase 1 (TDP1): qHTS in cells in absence of CPT; 15% of 420,000 active; AID 686978, 2013; Potency, µM (highest dose often 46.2 µM), for the others: at the top dose activity change, negative = growth inhibition, actives largely listed as inhibitors; DT40 Tdp1-/- hTDP1 cells, no CPT, ATP luminescence, 48 h; also: potency is read from the fitted curve at half-maximal effect; nearly all actives have a fitted effect of over 55% in size
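Compound effects on proliferation are scored in DT40 Tdp1-/-;hTDP1 cells in the absence of CPT. ATP levels (CellTiter-Glo luminescence) are recorded after a ≥48 hr, 37 °C incubation.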
HT1080NT lethal: kills 2HG-producing HT-1080-NT fibrosarcoma cells. HT-1080-NT fibrosarcoma viability, CellTiter-Glo ATP luminescence, 48 h. Potency, µM (top dose mostly 46.1 µM), for inactives: at the highest dose activity, negative = less viability, most hits filed as cytotoxic. 1.6% of 360,000 active;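 also: NT is the 2HG producing partner of a matched IDH1 knockdown line; potency is read from the fitted curve at half-maximal effect; 0% = DMSO-treated cells and -100% = media-only wells without cells; nearly all actives have a fitted effect of over 55% in size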
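Toxicity toward the 2HG-producing NT line was scored as %Activity, normalised to DMSO and no-cell wells, from CellTiter-Glo luminescence after 48 hours' treatment.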
HT1080 IDH1KD tx: kills HT-1080 cells with IDH1 knockdown; Potency, µM (series often up to 46.1 µM), for inactives: at the highest dose activity, negative = toxicity, usual class: cytotoxic; HT-1080 IDH1 knockdown viability, ATP luminescence, 48 h; 2% of 360,000 active;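 also: potency is read from the fitted curve at half-maximal effect; 0% = DMSO wells and -100% = cell-free medium wells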
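Using the IDH1-knockdown HT-1080 line run in the same batch and compound series as the NT line, viability after 48 h at 37 °C was determined by CellTiter-Glo luminescence and expressed as % activity.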
DT40 TDP1 CPT: DT40-hTDP1 cell growth loss with CPT; chicken DT40 Tdp1-/-;hTDP1 cells + 20 nM CPT, ATP luminescence, 48 h; Potency, µM (top dose mostly 46.2 µM), for inactives: at the highest dose activity change, negative = growth inhibition, hits mostly inhibitors; 12% of 420,000 active; also: potency is read from the fitted curve at half-maximal effect; nearly all actives have a fitted effect of over 55% in size
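Chicken DT40 Tdp1-/- cells stably complemented with human TDP1 were seeded at 400 cells/well in medium containing 20 nM camptothecin, exposed to pin-transferred compounds, and grown at 37 °C for at least 48 hr. Viability was read as ATP luminescence.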
12-LOX inh: inhibitors of human 12S-lipoxygenase ALOX12; Potency, µM (doses to about 108 µM), inactives show top-dose activity change, negative = inhibition, hits mostly inhibitors; AID 1671190; P18054; purified 12hLO, xylenol orange hydroperoxide absorbance; 1.1% of 580,000 active; also: potency is read from the fitted curve at half-maximal effect
Target sequence (P18054 whole entry, looked up): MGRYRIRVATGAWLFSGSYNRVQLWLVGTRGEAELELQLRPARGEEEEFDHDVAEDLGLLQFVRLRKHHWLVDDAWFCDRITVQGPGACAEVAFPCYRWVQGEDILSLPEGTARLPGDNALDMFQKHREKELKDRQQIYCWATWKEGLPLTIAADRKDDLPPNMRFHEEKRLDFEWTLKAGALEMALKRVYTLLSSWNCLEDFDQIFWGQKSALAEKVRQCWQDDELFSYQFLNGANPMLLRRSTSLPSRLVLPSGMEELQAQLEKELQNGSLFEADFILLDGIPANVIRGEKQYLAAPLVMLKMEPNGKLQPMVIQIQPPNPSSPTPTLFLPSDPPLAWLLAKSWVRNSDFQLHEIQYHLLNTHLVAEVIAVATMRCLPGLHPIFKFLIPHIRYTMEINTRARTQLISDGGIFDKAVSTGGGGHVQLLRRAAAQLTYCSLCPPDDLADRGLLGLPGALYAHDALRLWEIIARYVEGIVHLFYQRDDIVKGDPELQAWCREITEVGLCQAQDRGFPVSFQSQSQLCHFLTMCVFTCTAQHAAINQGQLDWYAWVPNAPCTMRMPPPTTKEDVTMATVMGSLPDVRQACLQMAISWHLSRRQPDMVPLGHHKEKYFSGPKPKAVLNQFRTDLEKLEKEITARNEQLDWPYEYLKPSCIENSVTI
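Purified human 12hLO at 150 nM in 25 mM Hepes, 0.01% Triton X-100, pH 7.0, preincubated 15 min at room temperature with compound. Reaction started with 40 uM arachidonic acid, 30 min at room temperature. Hydroperoxide measured by Fe-xylenol orange, 573/405 nm absorbance ratio.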
IL1B secr inh: inflammasome signaling inhibition, IL-1 beta readout | THP-1 LPS/ATP IL-1B secretion, AlphaLISA, 16 h; hits give low values | activity change, % at 57.5 µM | 4.7% of 360,000 active | AID 743279; in the data active = activity change below about -50%; inconclusive = mostly about -30% to -49%
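THP-1 cells pretreated 1 hr with compounds (up to 57.5 uM final), then stimulated with LPS (250 ng/mL final) plus ATP (1.25 mM final); secreted IL-1B measured by AlphaLISA after 16 hr, decreased signal indicating inhibition.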
Numbers without * were called inactive; ? = inconclusive; nt = no result shown; ! = not active in a repeat. This excerpt belongs to a sample that is enriched for hits. Unless noted, calls follow the shape of the dose curve; as a rule, active = well fitted curve in the direction sought with a large enough effect; inconclusive = small, poorly fitted or top-dose-only effect, or another doubt; inactive = no such curve, though single readings can be large; an effect the other way counts as inactive or inconclusive. Unless noted, % is scaled to controls: 0 for no effect and ±100 for the full control effect.

SMILES	TDP1 cell noCPT	HT1080NT lethal	HT1080 IDH1KD tx	DT40 TDP1 CPT	12-LOX inh	IL1B secr inh
COC(=O)C1CCN(C(=O)COC(=O)c2cccc3c(=O)c(C)c(-c4ccccc4)oc23)CC1	nt	nt	nt	nt	22%	nt
CC(=O)Nc1cccc(-c2ccnc3c2CC(C)(C(=O)NCCc2ccccc2)O3)c1 (stereo not given)	4.6µM*	?	?	5.8µM*	-5%	104
CC(C)(C)n1nc(-c2ccc(Cl)cc2)c2c(N)ncnc21	18µM*!	-20%	?	8.2µM*!	10%	-9
CC1CCN(C(=O)c2cnn(-c3cccc(Cl)c3)c2C2CCN(C(=O)OC(C)(C)C)CC2)CC1	?	nt	nt	21µM*	-5%	nt
Cc1ccc(C(=O)Nc2sc(C)c(-c3ccccc3)c2C(N)=O)cc1[N+](=O)[O-]	18µM*	18%	9%	13µM*	?	-4
COc1ccccc1OCCNc1cc(N2CCCCC2)ccc1[N+](=O)[O-]	?	1%	0%	?	4%	-26
Cc1c(NC(=O)c2ccc(C(C)(C)C)cc2)cccc1[N+](=O)[O-]	21µM*	0%	-24%	16µM*	-7%	-52*
CC1(C(=O)OCC(=O)c2ccc3ccccc3c2)CC1(Cl)Cl (stereo not given)	nt	nt	nt	nt	-47%	nt
Cc1cccc(N(CC(=O)Nc2ccc(Br)cc2)S(C)(=O)=O)c1C	21µM*	nt	nt	?	?	nt
O=C(CN1CCN(c2nc(-c3ccc(Cl)cc3)cs2)CC1)NCc1ccco1	?	-21%	-2%	?	-18%	-8
COc1ccc(-c2noc(-c3cccn(CC(=O)Nc4cc(C)cc(C)c4)c3=O)n2)cc1OC	nt	nt	nt	nt	-26%	nt
CCOC(=O)c1c(C)n(C)c2cc(Br)c(C)cc12	-12%	11%	8%	-7%	17%	0
CCOc1ccc(CCNC(=O)Cn2c(-c3nonc3N)nc3ccccc32)cc1OCC	13µM*	-4%	-11%	10µM*	-5%	-3
O=c1cc(-c2ccccc2)[nH]n1-c1ccccc1	?	?	?	?	-18%	-16
CCn1cc(C(=O)NC2CCc3nnc(C4CC4)n3CC2)cn1 (stereo not given)	nt	nt	nt	nt	18%	nt
CC(=O)c1ccc(N2CCN(C(=S)Nc3ccc(Cl)c(Cl)c3)CC2)cc1	-27%	16%	6%	?	10%	2
COc1cccc(C2=Nn3c(nnc3-c3ccccc3O)SC2)c1	?	-2%	4%	?	0%	23
COc1ccc(-c2nc3ccc([N+](=O)[O-])cc3[nH]2)cc1	?	1%	0%	?	-27%	-7
CCOC(=O)c1cnc2ccc(Cl)cc2c1Nc1ccccc1OC	nt	nt	nt	nt	-2%	nt
NS(=O)(=O)c1ccc(NC(=O)c2ccc(Cl)c(S(=O)(=O)NCc3ccco3)c2)cc1	-24%	0%	0%	?	108%	34
Cc1cc(C(=O)CSc2n[nH]c(N)n2)c(C)n1-c1cc(F)ccc1F	?	-15%	-18%	-18%	?	-1
CCC(C)[C@H](NC(=O)Nc1ccc(C)cc1C)C(=O)O (stereo not given in full)	-61%	2%	6%	12µM*	61%	10
O=C1CN(c2ccccc2F)C(=O)CN1c1ccccc1F	-11%	7%	14%	-1%	-4%	5
O=C(CS(=O)(=O)c1cccc2nsnc12)N1CCN(c2cccc(C(F)(F)F)c2)CC1	21µM*	nt	nt	8.2µM*	-6%	nt
COc1ccc(/C=N/NC(=O)c2cccnc2)cc1CSc1nc2ccccc2s1	2.9µM*	?	?	3.7µM*	29%	7
SMILES	TDP1 cell noCPT	HT1080NT lethal	HT1080 IDH1KD tx	DT40 TDP1 CPT	12-LOX inh	IL1B secr inh
Cc1nc(N/N=C/c2ccc(O)cc2)c2cnn(-c3ccccc3)c2n1	23µM*	?	?	?	0%	-74*
CC(C(=O)NCc1nnc2ccc(-c3ccccc3)nn12)c1ccccc1 (stereo not given)	nt	nt	nt	nt	18%	nt
CS(=O)(=O)c1ccc(C(O)C(CO)NC(=O)C(Cl)Cl)cc1 (stereo not given)	1.6µM*	nt	nt	?	nt	nt
COC(=O)c1ccc(COC(=O)C2(c3ccccc3)CC2)cc1	nt	nt	nt	nt	-4%	nt
COc1ccc(NC(=O)Nc2cccs2)cn1	18µM*	12%	6%	13µM*	?	-6
Cc1ccc2nc(NCCO)nc(-c3ccccc3)c2c1	26µM*	-3%	-14%	?	-2%	-23
CCOc1ccc(NC(=O)C(C)NC(=O)c2ccccc2Cl)cc1S(=O)(=O)N1CCCC1 (stereo not given)	15%	-1%	16%	-16%	59%	6
O=C(Cn1ccn2nc(-c3ccccc3)c(CO)c2c1=O)Nc1ccc(C(F)(F)F)cc1	nt	nt	nt	nt	-4%	nt
CC(C)n1c(CN2CCC3(CCCN(C)C3=O)C2)nc2ccccc21 (stereo not given)	nt	nt	nt	nt	111%	nt
CCN1CCN(c2ccc(S(=O)(=O)N3CCCCC3)cc2NC(=O)COc2ccc(Cl)cc2)CC1	?	-5%	-2%	?	?	-26
O=C(N/N=C/c1ccc(O)cc1O)c1ccc(NC(=O)C2CCCCC2)cc1	7.3µM*	?	9.2µM*	6.5µM*	-5%	267
Cc1c(C)n(CCN(C)C)c2ccc(C(=O)OCCN(C)C)cc12	21µM*	?	?	?	-19%	-25
CCCCN(Cc1cc2ccccc2[nH]c1=O)S(=O)(=O)c1ccc(Cl)cc1	nt	nt	nt	nt	-27%	nt
N#C/C(=C/c1ccc(O)c(O)c1)c1nc2ccccc2[nH]1	?	-1%	-5%	?	7.9µM*	10
O=C(c1ccco1)N1CCCC(c2nc(-c3ccc(S(=O)(=O)NCc4ccccc4)cc3)no2)C1 (stereo not given)	18µM*	?	?	13µM*	-8%	?
O=C(NC1CCCCC1)c1ccc(-c2cn[nH]c2)c2ccoc12	16µM*	-24%	-17%	23µM*	-6%	-10
